This is a sample that favours compounds with a hit; in the whole collection about 2.4% have one here.
EP2 modulator – modulators of human EP2 prostaglandin E2 receptor; 0.83% of 260,000 active; AID 940; induction, % at 25 µM; EP2-expressing cells, cAMP HTRF FRET, PGE2 co-stimulation; P43116;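 active means compounds whose cAMP rise, as percent of the full-agonist control response, exceeds 60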;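 further: rat C6 glioma line stably carrying human EP2 under a CMV promoter; the protocol text gives 20 µM as final concentration; 100% = response of wells given 1 µM PGE2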
Target sequence (P43116 whole entry, looked up): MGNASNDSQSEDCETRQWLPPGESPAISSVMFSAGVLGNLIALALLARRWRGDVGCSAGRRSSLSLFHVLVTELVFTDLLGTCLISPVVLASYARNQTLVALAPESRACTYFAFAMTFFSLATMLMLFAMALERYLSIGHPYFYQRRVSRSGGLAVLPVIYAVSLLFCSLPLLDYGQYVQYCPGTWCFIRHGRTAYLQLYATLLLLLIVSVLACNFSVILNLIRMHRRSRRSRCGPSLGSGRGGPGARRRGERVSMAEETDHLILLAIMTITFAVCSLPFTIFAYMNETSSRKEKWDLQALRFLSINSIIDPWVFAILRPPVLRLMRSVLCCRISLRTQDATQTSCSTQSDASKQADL
S1P3 antag – antagonists of human S1P3 receptor; Q99500; CHO S1P3 NFAT-BLA reporter, FRET fluorescence, antagonist mode; inhibition, % at 4.98 µM; 0.27% of 170,000 active; AID 485;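 active means inhibition above the plate cutoff, the mean inhibition of test wells on that plate plus 3 SD, cut at about 28% in these data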;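 further: cells challenged with S1P at its EC80 of 0.8 µM; blue over green emission ratio from cleaved BLA substrate after 4 h stimulation; 0% = S1P-stimulated wells and 100% = unstimulated DMSO-only wells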
S1P4 ag – human S1P4 receptor agonism; S1P4-expressing cell line, agonist reporter assay; activation, % at 4.98 µM; 0.35% of 220,000 active; AID 1509; in the data active means activation above about 11%;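 further: 0% = DMSO vehicle and 100% = reference agonist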
PGE2 EP2 inh – EP2 receptor (human) inhibition; 0.52% of 260,000 active; P43116; inhibition, % at 25 µM; AID 1422; C6 glioma cells expressing human EP2, cAMP TR-FRET; cells stimulated with saturating PGE2;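 active means percent inhibition above 40 after rounding to a whole number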;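 further: rat C6 glioma host cells with rolipram phosphodiesterase inhibitor present; the protocol text gives 20 µM as final concentration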
Insulin prom inh – TRM-6 insulin promoter activity inhibition | TRM-6 cells (human fetal islet line), insulin promoter-eGFP reporter, imaging; reporter expression induced with tamoxifen | inhibition, % at 2 µM | 0.9% of 130,000 active | AID 1273;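 active means inhibition above the mean plus 3 SD, with well images judged a real hit on visual review, cut at about 60% in these data, passing the limit was not always enough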
S1P4 antagonist – antagonists of human S1P4 receptor; O95977; S1P4-expressing cells, antagonist mode, reporter read-out; inhibition, % at 4.98 µM; 0.26% of 220,000 active; AID 1510; in the data active means inhibition above about 29%;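 further: 0% = wells stimulated with agonist and 100% = vehicle wells without agonist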
* marks the source's active call; other numbers are inactive results; ! = a repeat was not active.

What do the screens show for `CC[C@H](Cn1nnn(-c2ccccc2)c1=O)NC(=O)c1cnc(C)cn1`?
EP2 modulator: -10; PGE2 EP2 inh: 7

How did COCCn1c(SCC(=O)N2CCCCC2)nnc1-c1ccccc1 do in these assays?
EP2 modulator: -6; PGE2 EP2 inh: 9

Results for Nc1cc(=O)[nH]c(=S)n1-c1cccc(C(F)(F)F)c1 ?
EP2 modulator: 6; S1P4 ag: 3; PGE2 EP2 inh: 2; Insulin prom inh: 60*; S1P4 antagonist: -10

How did COc1cc(/C=N/N2C(=O)C3C4c5ccccc5C(c5ccccc54)C3C2=O)ccc1O (stereo unspecified) do in these assays?
EP2 modulator: 25; S1P3 antag: -2; S1P4 ag: 1; PGE2 EP2 inh: 5; S1P4 antagonist: -17

What do the screens show for `Cn1c(=O)c(=O)n(C)c2cc(S(=O)(=O)N3CCN(c4ccc(F)cc4)CC3)ccc21`?
EP2 modulator: 13; S1P3 antag: -3; S1P4 ag: 3; PGE2 EP2 inh: 5; Insulin prom inh: 17; S1P4 antagonist: 9

How did Cc1ccc2c(c1)Cc1nc3ccccc3nc1-2 do in these assays?
EP2 modulator: 12; S1P3 antag: -4; S1P4 ag: 2; PGE2 EP2 inh: 3; Insulin prom inh: 0; S1P4 antagonist: -30

What do the screens show for `CC(=O)Nc1nc(N2C(=O)c3ccccc3C2=O)n(-c2ccccc2)n1`?
EP2 modulator: 15; S1P3 antag: -6; S1P4 ag: 1; PGE2 EP2 inh: 6; Insulin prom inh: 76*; S1P4 antagonist: 2

Results for O=C(NCc1ccccc1F)C1CCN(C(=O)NCc2ccccc2)CC1 ?
EP2 modulator: 10; S1P3 antag: 68*; S1P4 ag: -1; PGE2 EP2 inh: 5; S1P4 antagonist: 3

What do the screens show for `Cc1ccc2[nH]c(=O)c(C(c3nnnn3Cc3ccccc3)N3CCc4ccccc43)cc2c1` (stereo unspecified)?
EP2 modulator: 28; S1P4 ag: -4; PGE2 EP2 inh: 3; Insulin prom inh: -121; S1P4 antagonist: -11

What do the screens show for `C/C(=N\N(c1ccccc1)c1ccccc1)c1ccco1`?
EP2 modulator: 62*; S1P3 antag: -7; S1P4 ag: 0; PGE2 EP2 inh: 3; S1P4 antagonist: -4

Results for CCc1ccc(S(=O)(=O)c2nnn3c2nc(NCCNC(C)=O)c2ccccc23)cc1 ?
EP2 modulator: -71; S1P3 antag: -13; S1P4 ag: -3; PGE2 EP2 inh: 4; Insulin prom inh: 83*; S1P4 antagonist: -10

Results for Cc1cc2oc(=O)cc(COC(=O)c3n[nH]c4ccccc34)c2cc1C ?
EP2 modulator: 8; S1P4 ag: 0; Insulin prom inh: 32; S1P4 antagonist: -3

Results for O=C(NC1CCCCC1)C(c1ccco1)N(C(=O)Cc1cccs1)c1ccc(F)cc1 (stereo unspecified) ?
EP2 modulator: 66*; PGE2 EP2 inh: 10

What do the screens show for `CC(=O)Nc1ccc(/C=N/Nc2nc3ccccc3[nH]2)cc1`?
EP2 modulator: -4; S1P3 antag: -9; S1P4 ag: 1; PGE2 EP2 inh: 10; S1P4 antagonist: -7

How did Cc1cc(Cc2c(C)c(C)c(Cc3cc(C)cc(C(C)(C)C)c3O)c(C)c2C)c(O)c(C(C)(C)C)c1 do in these assays?
EP2 modulator: 16; PGE2 EP2 inh: 55*

What do the screens show for `N#Cc1c(-n2cccc2/C=N/O)sc2c1CCCC2`?
EP2 modulator: 4; S1P3 antag: -6; S1P4 ag: 2; PGE2 EP2 inh: 6; Insulin prom inh: 71*; S1P4 antagonist: -14

What do the screens show for `C[N@@+]1(CCC(=O)c2ccccc2)CC[C@H]2CC[C@H](C2)C1`?
EP2 modulator: -6; PGE2 EP2 inh: 15

Results for CCOc1cccc(C2C(C#N)=C(N)Oc3cc(C)oc(=O)c32)c1OCC (stereo unspecified) ?
EP2 modulator: 26; S1P4 ag: -1; PGE2 EP2 inh: -4; Insulin prom inh: 82*; S1P4 antagonist: 4

What do the screens show for `O=C1Nc2cc3c(cc2Sc2ccccc21)OCCO3`?
EP2 modulator: -23; S1P3 antag: -3; S1P4 ag: -2; PGE2 EP2 inh: 10; Insulin prom inh: 90*; S1P4 antagonist: 16

What do the screens show for `O=C(Nc1ccccc1F)c1cnccn1`?
EP2 modulator: 21; S1P3 antag: -1; S1P4 ag: 3; PGE2 EP2 inh: 4; Insulin prom inh: 12; S1P4 antagonist: -6

How did COc1cc(/C=N/Nc2ccccc2)ccc1OC(=O)c1cccs1 do in these assays?
EP2 modulator: -5; S1P3 antag: -8; S1P4 ag: -1; PGE2 EP2 inh: 6; S1P4 antagonist: 3

What do the screens show for `Cc1ccc(C(=O)O)cc1NC(=S)NC(=O)c1ccc(-c2ccc(Cl)cc2)o1`?
EP2 modulator: 89*; S1P3 antag: 2; S1P4 ag: 0; PGE2 EP2 inh: 7; S1P4 antagonist: -1

What do the screens show for `CCc1sc(C2C3=C(CC(C)(C)CC3=O)OC3=C2C(=O)CC(C)(C)C3)cc1[N+](=O)[O-]`?
EP2 modulator: 45; PGE2 EP2 inh: 10

What do the screens show for `O=C(NC1CCCC1)c1ccccc1OCc1ccccc1`?
EP2 modulator: 62*; S1P3 antag: 5; S1P4 ag: 2; PGE2 EP2 inh: 8; Insulin prom inh: -55; S1P4 antagonist: -7

How did Cc1ccc(NC(=O)CSc2ccccn2)cc1S(=O)(=O)N1CCOCC1 do in these assays?
EP2 modulator: -23; S1P3 antag: -12; S1P4 ag: 1; PGE2 EP2 inh: 2; Insulin prom inh: 74*; S1P4 antagonist: 0

Results for O=C(CCCN1C(=O)/C(=C\c2ccccc2)SC1=S)Nc1ccc(O)cc1 ?
EP2 modulator: -86; S1P3 antag: -8; S1P4 ag: -1; PGE2 EP2 inh: 17; S1P4 antagonist: 9

How did COc1ccccc1C1C(C#N)=C(SCC(=O)Nc2ccc(Br)cc2)NC(=O)C1C#N (stereo unspecified) do in these assays?
EP2 modulator: -29; PGE2 EP2 inh: 6

What do the screens show for `C=CCc1cc(C)ccc1OCCOCCC(C(=O)OCC)C(=O)OCC`?
EP2 modulator: 62*; S1P3 antag: 2; S1P4 ag: 2; PGE2 EP2 inh: 13; Insulin prom inh: -31; S1P4 antagonist: 3

How did Cc1ccc(NC(=O)c2cccs2)cc1NC(=O)COc1ccc(Br)cc1 do in these assays?
EP2 modulator: -23; PGE2 EP2 inh: 7

What do the screens show for `CC(C)c1nc(SCC(=O)c2ccc(F)cc2)c2ccccc2n1`?
EP2 modulator: 63*; S1P3 antag: 4; S1P4 ag: 2; PGE2 EP2 inh: 8; S1P4 antagonist: -7

How did CCCNc1nc(-c2ccccc2)c(C(=O)OCC)cc1C#N do in these assays?
EP2 modulator: 37; S1P4 ag: 2; PGE2 EP2 inh: 10; Insulin prom inh: -66; S1P4 antagonist: -9

How did COCCSc1nnc(NC(=O)c2cccc(F)c2)s1 do in these assays?
EP2 modulator: -26; PGE2 EP2 inh: 10

How did Cc1ncsc1C(=O)N1CCN(Cc2ccccc2F)C[C@@H]1C(C)C do in these assays?
EP2 modulator: -17

How did Cc1nc(SCC(=O)c2ccccc2)c2c3c(sc2n1)CCCC3 do in these assays?
EP2 modulator: 35; PGE2 EP2 inh: 10

Results for CCOC(=O)c1nn(-c2cccc(Cl)c2)c(C)c1C(C)=O ?
EP2 modulator: 16; S1P4 ag: 0; PGE2 EP2 inh: 6; Insulin prom inh: 92*; S1P4 antagonist: -6

Results for CCOC(=O)c1sc(-c2ccc(OC)cc2)cc1NC(C)=O ?
EP2 modulator: 13; S1P3 antag: -6; S1P4 ag: 0; PGE2 EP2 inh: 40*; Insulin prom inh: 0; S1P4 antagonist: 0
